Compounds without any hit were thinned out: in the full panel of roughly 83,000, 20% have a hit.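 For each line, cells grew in 96-well plates with the test compound present at a single concentration for 48 hours.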 Values without a mark were called inactive. Activity calls are given as the source filed them. Rule for the calls: active = growth percent below 10; inactive = the rest.

Among the test systems are HCT-15 colon; HT29 colon; SNB-75 CNS; SNB-19 CNS; U251 CNS; PC-3 prostate; SK-MEL-5 melanoma; UACC-62 melanoma; LOX IMVI melanoma; SK-MEL-28 melanoma.
Experiment in all cases: NCI-60 one-dose screen, 48 h (100 = growth as untreated, 0 = no growth, -100 = all killed)
What all share (conditions): 10 µM unless noted

`COc1ccc(S(=O)(=O)Nc2c(/C=C\c3cc(OC)c(OC)c(OC)c3)ccc(OC)c2O)cc1OC`: the growth was 15.6% with HCT-15 colon; 10% with HT29 colon; 43.8% in the assay with SNB-75 CNS; 39% with SNB-19 CNS; 12.9% with U251 CNS; 28.2% in the assay with PC-3 prostate. The growth in the assay on SK-MEL-5 melanoma is -34.9% (active); in the assay on UACC-62 melanoma, 45.2%; with LOX IMVI melanoma, 21.6%; in the assay with SK-MEL-28 melanoma it was 58.6%.
With `Cc1ccc(C(Cc2ccccc2)NCCO)cc1` (stereo not given), the growth with HCT-15 colon is 103%; in the assay with HT29 colon, 65.4%; in the assay on SNB-75 CNS, 87.1%; in the assay on SNB-19 CNS, 99.3%; with U251 CNS it was 87.8%; with PC-3 prostate it was 69.4%. Moreover, the growth with SK-MEL-5 melanoma was 98.4%; in the assay on UACC-62 melanoma, 94.7%; in the assay on LOX IMVI melanoma it was 100%; in the assay on SK-MEL-28 melanoma, 61.9%.
With `COc1cc(/C=C\c2cc(OC)c(OC)c(OC)c2)cc(NS(=O)(=O)c2cccc(Cl)c2)c1OC`, the growth with HCT-15 colon is 10.9%; with HT29 colon it was 15.3%; with SNB-75 CNS it was 64.5%; with SNB-19 CNS, 41.2%; with U251 CNS it was 11.1%; in the assay on PC-3 prostate, 35.1%. The growth in the assay on SK-MEL-5 melanoma is -29.4% (active); in the assay with UACC-62 melanoma, 36.1%; in the assay with LOX IMVI melanoma, 20%; in the assay with SK-MEL-28 melanoma it was 64%.
Regarding `N#CCCNc1ccccc1`, the growth in the assay with HCT-15 colon is 111%; with HT29 colon it was 108%; in the assay on SNB-75 CNS it was 88.6%; with SNB-19 CNS, 116%; in the assay with U251 CNS, 103%; with PC-3 prostate, 96.9%. Moreover, the growth is 107% with SK-MEL-5 melanoma, 117% in the assay with UACC-62 melanoma, 106% in the assay with LOX IMVI melanoma and 99.8% in the assay with SK-MEL-28 melanoma.
On to `COc1cc2c(cc1OCCCn1c(-c3ccccn3)nc3ccccc31)N=C[C@@H]1CCCN1C2=O`, for which the growth is -22.7% (active) in the assay on HCT-15 colon; -26.7% (active) with HT29 colon; 23.3% in the assay with SNB-75 CNS; 27.2% in the assay on SNB-19 CNS; -44% (active) in the assay on U251 CNS; 12.8% in the assay with PC-3 prostate. Besides, the growth was -69.7% (active) with SK-MEL-5 melanoma, -75.9% (active) in the assay with UACC-62 melanoma, -7.37% (active) in the assay with LOX IMVI melanoma and 5.44% (active) in the assay with SK-MEL-28 melanoma.
With `COc1cc(NC(C)CCCNC2CN3CCC2CC3)c2ncccc2c1` (stereo not given), the growth was 65.8% in the assay with HCT-15 colon; 27% in the assay with HT29 colon; 78.1% with SNB-75 CNS; 86.5% in the assay on SNB-19 CNS; 77.7% in the assay on U251 CNS; 55.6% in the assay with PC-3 prostate. Also, the growth in the assay on SK-MEL-5 melanoma was 70%; with UACC-62 melanoma it was 38%; in the assay on LOX IMVI melanoma, 76.1%; in the assay with SK-MEL-28 melanoma, 95.3%.
Turning to `N/C(=N/N=C/c1ccncc1)N[N+](=O)[O-]`, the growth was 97.3% with HCT-15 colon; 101% in the assay on HT29 colon; 96% with SNB-75 CNS; 104% in the assay on SNB-19 CNS; 97.4% in the assay on U251 CNS; 97.9% in the assay with PC-3 prostate. Moreover, the growth was 103% in the assay on SK-MEL-5 melanoma, 97.3% with UACC-62 melanoma, 95.5% with LOX IMVI melanoma and 110% in the assay on SK-MEL-28 melanoma.
Take `COc1ccc(/C=C\c2cc(OC)c(OC)c(OC)c2)cc1OCC(=O)Nc1nc2ccc(OC(F)(F)F)cc2s1`: the growth in the assay on HCT-15 colon was 22.2%; in the assay on HT29 colon it was 97.5%; with SNB-75 CNS, 7.25% (active); in the assay on SNB-19 CNS, 42.7%; in the assay on U251 CNS, 26%; in the assay on PC-3 prostate, 34%. In addition, the growth was 27.3% in the assay on SK-MEL-5 melanoma, 31.1% with UACC-62 melanoma, 27.1% with LOX IMVI melanoma and 34.4% in the assay on SK-MEL-28 melanoma.
`CCCCN1CCCC[C@@H]1C(=O)N[C@H](C(=O)N(C)[C@H](C[C@@H](OC(C)=O)c1nc(C(=O)NC2CCC(C(=O)OC)CC2)cs1)C(C)C)C(C)C` (stereo not given in full): the growth in the assay on HCT-15 colon was 30.9%; in the assay with HT29 colon, 14.8%; with SNB-75 CNS, -4.95% (active); in the assay with SNB-19 CNS, 24%; with U251 CNS, 15.5%; in the assay on PC-3 prostate, 29.1%. Moreover, the growth in the assay with SK-MEL-5 melanoma is 38.4%; with UACC-62 melanoma it was 33.3%; in the assay on LOX IMVI melanoma it was 35.6%; with SK-MEL-28 melanoma, 72.1%.
In the case of `COC(=O)[C@@H](C)C[C@H](Cc1ccccc1)NC(=O)c1csc(CC[C@H](C(C)C)N(C)C(=O)[C@@H](NC(=O)[C@H]2CCCCN2C)C(C)C)n1`, the growth with HCT-15 colon was 10.9%; in the assay with HT29 colon, 3.34% (active); in the assay on SNB-75 CNS, 42.6%; with SNB-19 CNS, 35.4%; with U251 CNS, 14.8%; with PC-3 prostate it was 27.6%. In addition, the growth is -19.5% (active) in the assay on SK-MEL-5 melanoma, 40.7% in the assay on UACC-62 melanoma, 28.6% with LOX IMVI melanoma and 63.2% in the assay on SK-MEL-28 melanoma.
Take `C=C1[C@@H](C)[C@H]2[C@H](Cc3ccccc3)NC(=O)[C@]23[C@@H](O)/C=C/[C@@](C)(O)C(=O)[C@@H](C)C/C=C/[C@H]3[C@@H]1O`: the growth is 66.1% in the assay with HCT-15 colon; 25.3% in the assay on HT29 colon; -8.47% (active) in the assay on SNB-75 CNS; 40.7% with SNB-19 CNS; 21.9% with U251 CNS; 45.2% in the assay with PC-3 prostate. The growth with SK-MEL-5 melanoma was 77.6%; in the assay on UACC-62 melanoma, 65.6%; in the assay on LOX IMVI melanoma, 27.1%; in the assay on SK-MEL-28 melanoma it was 67.1%.
In the case of `COC(=O)[C@@H](C)C[C@H](Cc1ccc(F)cc1)NC(=O)c1csc([C@@H](C[C@H](C(C)C)N(C)C(=O)[C@@H](NC(=O)[C@H]2CCCCN2C)C(C)C)OC(C)=O)n1`, the growth is 15.6% with HCT-15 colon; 3.51% (active) in the assay with HT29 colon; 63.8% in the assay on SNB-75 CNS; 36.6% with SNB-19 CNS; 6.95% (active) in the assay on U251 CNS; 28.4% in the assay with PC-3 prostate. The growth in the assay on SK-MEL-5 melanoma is -32.8% (active); in the assay on UACC-62 melanoma, 42.2%; with LOX IMVI melanoma, 23.1%; in the assay on SK-MEL-28 melanoma, 58.9%.
